Compounds with a hit are over-represented: about 10% of the library has one in this group of screens.
RORgamma inh = qHTS for inhibitors of ROR gamma transcriptional activity | Potency, µM (top dose mostly 53.6 µM), for the others: at the top dose activity change, negative = inhibition, actives largely listed as inhibitors | Drosophila S2 Gal4-RORgamma UAS-luciferase reporter, 20 h | Nuclear receptor ROR-gamma (Mus musculus), P51450 | hit rate 5.4% among 310,000; note: % is set by controls: 0 for no effect and ±100 for the full control effect; nearly all actives have a fitted effect of over 60% in size
Target sequence (P51450 whole entry, looked up, the tested form may be a part): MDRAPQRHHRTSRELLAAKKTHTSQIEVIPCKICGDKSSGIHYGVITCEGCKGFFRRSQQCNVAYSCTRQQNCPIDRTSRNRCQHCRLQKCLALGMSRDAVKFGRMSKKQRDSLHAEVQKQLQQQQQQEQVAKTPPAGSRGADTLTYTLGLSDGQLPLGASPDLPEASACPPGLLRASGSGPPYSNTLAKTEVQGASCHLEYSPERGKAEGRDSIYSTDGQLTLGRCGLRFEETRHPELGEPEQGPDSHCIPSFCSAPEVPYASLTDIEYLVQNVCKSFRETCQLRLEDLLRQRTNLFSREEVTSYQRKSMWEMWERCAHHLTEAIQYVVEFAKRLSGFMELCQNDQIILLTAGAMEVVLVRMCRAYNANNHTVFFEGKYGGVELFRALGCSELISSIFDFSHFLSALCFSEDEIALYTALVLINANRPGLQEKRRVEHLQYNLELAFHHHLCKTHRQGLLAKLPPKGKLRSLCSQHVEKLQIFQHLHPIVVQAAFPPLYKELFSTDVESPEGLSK
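Stable Schneider cell line, Gal4 DNA-binding domain fused to ROR gamma, UAS-luciferase. Cmpd 1 hr RT → CuSO4 700 uM final → 20 hr RT → luciferase reagent 10 min → luminescence.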
KB-V1 cytotox = qHTS assay for MDR1-selective chemotherapeutics: Primary screen using the drug-selected MDR subline cells KB-V1; Potency, µM (highest dose often 46.1 µM), usual class: cytotoxic; hit rate 3.4% among 400,000; KB-V1 MDR cells viability, CellTiter-Glo, 72 h; note: % is set by controls: 0 for no effect and ±100 for the full control effect; nearly all actives have a fitted effect of over 60% in size
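Potencies derive from concentration-effect curves fitted to normalized luminescence (CellTiter-Glo) of KB-V1 cells treated for 72 h at 37 degrees C in phenol-red-free DMEM containing 10% FBS.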
VP16 counter = VP16 counterscreen qHTS for inhibitors of ROR gamma transcriptional activity. Drosophila S2 Gal4-VP16 UAS-luciferase, luminescence, 20 h. Potency, µM (doses to about 53.6 µM), for the others: top-dose activity, negative = inhibition, actives largely listed as inhibitors. hit rate 3.5% among 310,000. AID 2546, 2010;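 note: Gal4-VP16 expression switched on by copper sulfate through the metallothionein promoter; % is set by controls: 0 for no effect and ±100 for the full control effect; nearly all actives have a fitted effect of over 50% in size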
SW480 rereplic = A quantitative high throughput screen for small molecules that induce DNA re-replication in SW480 colon adenocarcinoma cells. Potency, µM (titrated, usually from 46.1 µM), without a hit: top-dose re-replication activation, hits mostly activators. SW480 DNA re-replication, Hoechst DNA content imaging, 48 h. hit rate 1.8% among 340,000; note: % of control where 0% means no effect; nearly all actives have a fitted effect of over 55% in size
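Compounds, transferred as 23 nL by pin tool, were incubated with cells for 48 hr; DNA content per nucleus was then quantified by Hoechst staining and fluorescence plate imaging.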
MCF10A rerep = A quantitative high throughput screen for small molecules that induce DNA re-replication in MCF 10a normal breast cells. Potency, µM (titrated, usually from 46.1 µM), for inactives: at the top dose activity, positive = re-replication, hits mostly activators. MCF 10A DNA re-replication, Hoechst nuclear intensity, 48 h. AID 624296, 2012. hit rate 2.9% among 350,000; note: % of control where 0% means no effect; nearly all actives have a fitted effect of over 50% in size
KB-3-1 tox = qHTS assay for MDR1-selective chemotherapeutics: Primary screen using the parental adenocarcinoma cell KB-3-1; Potency, µM (titrated, usually from 46.1 µM), actives largely listed as cytotoxic; hit rate 1.4% among 400,000; AID 1347075, 2019; KB-3-1 viability, CellTiter-Glo ATP luminescence, 72 h; note: % is set by controls: 0 for no effect and ±100 for the full control effect; nearly all actives have a fitted effect of over 60% in size
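Here the drug-naive KB-3-1 line serves as comparator for MDR sub-line selectivity; cells received compound titrations, 72 h at 37 °C, then CellTiter-Glo readout.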
An asterisk follows results filed as active; i = inactive; u = inconclusive; x = not tested or not shown; ! = a repeat was not active. Calls come from the whole dose curve; as a rule, active = well fitted curve in the direction sought with a large enough effect; inconclusive = small, poorly fitted or top-dose-only effect, or another doubt; inactive = no such curve, though single readings can be large; an effect the other way counts as inactive or inconclusive. Potency is the fitted concentration of half-maximal effect.

SMILES	RORgamma inh	KB-V1 cytotox	VP16 counter	SW480 rereplic	MCF10A rerep	KB-3-1 tox
COc1cc(OC)c(N(C)C(=O)c2c(C)oc3ncn(CC(C)C)c(=O)c23)cc1Cl	x	i	x	x	x	i
COc1ccccc1CNC(=O)COc1cc(=O)n(C)c2ccccc12	x	i	x	x	x	i
Cc1ccc(F)c(S(=O)(=O)NC(=O)C2(C)CCN2C(=O)Cc2cccs2)c1 (stereo not drawn)	x	i	x	x	x	i
O=C(Nc1ccccc1)Nc1ccccn1	38.7%	i	16.1%	-4.2%	-18.5%	i
CCn1cc(C(=O)NCc2ccc(F)cc2)c(=O)c2cc(S(=O)(=O)N(C)C)ccc21	x	i	x	x	x	i
CCn1c(SCC(=O)Nc2nc3ccc(OC)cc3s2)nc2c1c(=O)n(C)c(=O)n2C	u	2.06µM*	-4.5%	2.2%	1.4%	i
O=[N+]([O-])c1cc(O)c2ncccc2c1	0.891µM*	18.4µM*	-2.2%	-26.8%	u	u
O=C(O)c1cccc(N/N=C/c2cn(-c3ccccc3)nc2-c2cccs2)c1	u	i	23.1%	-0.1%	u	i
CC(C)c1nn2c(=O)cc(COC(=O)c3ccco3)nc2s1	x	u	x	x	x	i
CC1CCCN(C(=O)c2cc3c(=O)n(C)c4ccccc4c3s2)C1 (stereo not drawn)	x	i	x	x	x	i
Cc1cc(C(=O)NNC(=S)NC(C)c2ccccc2)c2ccccc2n1 (stereo not drawn)	5.01µM*	i	-26.7%	-0.2%	6.7%	i
CCCCNC(=S)Nc1ccccc1F	11.2µM*	i	u	0.1%	-0.9%	i
COc1cc(/C=C(/NC(=O)c2ccccc2)C(=O)Nc2ccccc2)c([N+](=O)[O-])cc1OC	3.0%	16.4µM*	2.2%	0.7%	-0.1%	i
Cc1ccc2nc(N=C(N)N)nc(C)c2c1	0.8%	i	-4.0%	u	1.4%	i
O=C(Nc1cnccn1)Nc1cccc(Cl)c1Cl	13.7%	11.6µM*	-7.7%	4.2%	u	u
COc1ccc(C(=O)CSc2nc(-c3ccccn3)nc(C)c2Cl)cc1	2.82µM*	i	u	u	u	i
O=C1c2ccccc2C(=O)N1c1ccc(S(=O)(=O)N2CCOCC2)cc1	x	i	x	x	x	u
CCOC(=O)N1CCN(C(=O)CSCC(=O)Nc2nc(-c3ccc(OC)cc3)cs2)CC1	35.6%	20.6µM*	-0.8%	8.9%	u	u
CNC(=S)NNc1nncc2ccccc12	5.01µM*	i	4.47µM*	12.4%	3.6%	i
CC(=O)N1CCc2cc(S(=O)(=O)CCC(=O)N(C)Cc3ccco3)ccc21	2.2%	i	-10.8%	-14.7%	-4.1%	i
O=C(Cn1ccc2cc(S(=O)(=O)N3CCCCC3)ccc21)NCCc1ccccc1Cl	x	i	x	x	x	i
Cc1cc(C)n(-c2cccc3cccnc23)n1	-12.7%	i	-4.5%	-9.9%	-3.6%	i
Oc1oc(-c2ccccc2)nc1C=Nc1ccccc1	-15.4%	i	u	0.4%	-4.8%	i
O=C(Nc1nc2cc3c(cc2s1)OCO3)C1=COCCO1	4.47µM*	i	3.98µM*	16.4µM*	u	6.51µM*
C=CCn1c(Sc2ccccc2)nc2c1c(=O)[nH]c(=O)n2C	-0.3%	2.31µM*	18.3%	-0.8%	2.3%	7.31µM*
SMILES	RORgamma inh	KB-V1 cytotox	VP16 counter	SW480 rereplic	MCF10A rerep	KB-3-1 tox
C=CCC(C)(O)/C=C/c1ccccc1 (stereo not drawn)	3.4%	x	7.7%	x	x	x
CCC1(C)Cc2nc3[nH]c(=S)n(-c4ccccc4C)c(=O)c3cc2CO1 (stereo not drawn)	6.31µM*	i	10µM*	-4.0%	5.0%	i
O=C(c1ccc(CN2CCOCC2)cc1)N1CCC(Cc2ccccc2)CC1	-14.9%	20.6µM*	-2.1%	0.7%	u	i
CCN(CC)S(=O)(=O)c1ccc(OC)c(NC(=S)Nc2ccc(C)c(C)c2)c1	u	18.4µM*	u	u	u	i
C=CCNC(=S)N/N=C(\C)c1cccc(NC(C)=O)c1	3.55µM*	i	u	-60.5%	-1.1%	i
COc1ccc(C(=O)CSc2nnc(-c3cc4ccccc4cc3O)n2Cc2ccco2)cc1	u	7.31µM*!	-23.8%	13.1%	15.8%	u
Cn1c2ccsc2c2ncn(Cc3ccccc3F)c(=O)c21	x	i	x	-58.1%	u	i
C/C(=N/NC(=O)c1ccncc1)c1ccc(NC(=O)c2ccccc2)cc1	-21.4%	i	7.3%	-5.4%	-4.4%	i
CC(=O)Nc1cccc(-c2ccnc3c2CC(C)(C(=O)NCC2CC2)O3)c1 (stereo not drawn)	x	i	x	x	x	11.6µM*
CN1C(=O)c2cccc3c(S(=O)(=O)NCCc4ccccc4)ccc1c23	u	i	-14.5%	u	23.1µM*	i
FC(F)(F)c1nnc2c(Sc3ccccn3)nc3ccccc3n12	10µM*	u	20µM*	u	u	u
N#Cc1c(-c2ccco2)cc(-c2ccccn2)nc1N	10µM*	i	11.2µM*	9.9%	u	i
COc1ccccc1-c1nnc(C2CCN(S(=O)(=O)c3ccc(CC(C)C)cc3)CC2)o1	x	i	x	x	x	i
Cc1ccccc1-c1cnc(C(O)c2cc(Cl)cc(Cl)c2)[nH]1 (stereo not drawn)	x	i	x	x	x	i
C=C1C2=C(C(=O)N1OC)[C@@H](O)[C@@](C)(O)[C@@H](CCCCC)O2	x	i	x	x	x	18.4µM*
Nc1[nH]c(=O)[nH]c(=O)c1N=Nc1ccccc1Cl	-35.0%	u	-2.8%	-9.3%	23.1µM*	i
CCc1ccc(Nc2n[n+](-c3ccccc3)c(-c3ccc(OCc4ccccc4)cc3)s2)cc1	7.94µM*	i	u	3.2%	-15.8%	u
CCc1[nH]nc2c1C(c1ccsc1)C(C#N)=C(N)O2 (stereo not drawn)	-12.1%	i	-10.3%	-6.1%	6.8%	u
CCc1ccc(NC(=O)CSc2nc3c(c(=O)[nH]2)CN(Cc2ccc(C)cc2)CC3)cc1	x	i	x	x	x	i
Cc1ccc2nsnc2c1NC(=O)c1ccc([N+](=O)[O-])o1	u	u	-0.8%	1.5%	20.6µM*	4.11µM*
CCC(=O)N(C1=C(NC)C(=O)c2ccccc2C1=O)C(C)C	u	u	-12.8%	u	5.8µM*	2.59µM*

Compound activity: PubChem, National Center for Advancing Translational Sciences (NCATS)
